According to PubChem BioAssay AID1568 (National Center for Advancing Translational Sciences (NCATS), 2009):
Inconclusive results are not listed. A call without a number means that no potency is given here. Activity calls are given as the source filed them. Calls follow the shape of the dose curve; as a rule, active = well fitted curve in the direction sought with a large enough effect; inconclusive = small, poorly fitted or top-dose-only effect, or effect the other way, or another doubt; inactive = no such curve, though single readings can be large or run the other way.

Test: Cell Viability Secondary Assay to Characterize qHTS Inhibitors of the Interaction of Thyroid Hormone Receptor and Steroid Receptor Coregulator 2
Text: NIH Molecular Libraries Probe Production Network [MLPCN]
NIH Chemical Genomics Center [NCGC]
Assay Provider: R. Kip Guy, St. Jude Children's Research Hospital
Thyroid receptor (TR) regulates many homeostatic processes including basal metabolism, cardiovascular function, body weight, and lipid trafficking. TR modulators are potential therapeutics for obesity and hyperlipidemias but current thyroid analogs have undesirable side effects, particularly cardiac stimulation. This secondary assay characterized selected actives identified in the qHTS for Inhibitors of the Interaction of Thyroid Hormone Receptor and Steroid Receptor Coregulator 2. The human follicular thyroid carcinoma cell line WRO (kindly provided by Dr. M. D. Ringel) stably expresses TRbeta and a luciferase reporter gene fused to TR response element. The effect of compounds on the viability of these cells was assessed by measuring ATP levels. Compounds that reduce cell viability are likely cytotoxic.
NCGC Assay Protocol Summary:
Cells were maintained in RPMI 1640 culture medium supplemented with 10% heat-inactivated FBS, 0.33 mg/ml hygromycin, 0.33 mg/ml geneticin, 50 units/ml penicillin, 50 ug/ml streptomycin. Cells were harvested and resuspended at 330,000 cells/ml in assay medium (50% DMEM 50% F-12 medium without Phenol-Red (Cellgro #16-405-CV), L-glutamine, 10% heat inactivated and charcoal treated FBS, 100 uM non-essential amino acid, 50 units/ml penicillin, 50 ug/ml streptomycin). Cells were dispensed at 10,000 cells/30 ul/well into 384 well plates (Corning 3917) and incubated 12 h at 37 C and 5% CO2. Compounds and T3 (100nM final concentration) were added using a pin tool and plates were incubated 16 h incubation at 37 C and 5% CO2. Following incubation, plates were equilibrated at ambient temperature for 30 min, 20 ul of CellTiter-Glo (Promega) was added and luminescence was detected by an EnVision (PerkinElmer).

Row | SMILES | Potency
1 | CCCCCn1c(N)c(C(=O)NCc2cccs2)c2nc3ccccc3nc21 | inactive
2 | COP(=S)(OC)Oc1ccc([N+](=O)[O-])cc1 | 31.6 µM (active)
3 | O=C(O)CC1OCC=C2CN3CCC45C6=CC(=O)C(=O)C([N+](=O)[O-])=C6NC4C1C2CC35 (stereo not given) | inactive
4 | CN1CC[C@@]2(C)c3cc(O)ccc3N(C)C2O1 (stereo not given in full) | 14.1 µM (active)
5 | Cc1[nH]n(-c2ccccc2)c(=O)c1C(c1ccc([N+](=O)[O-])cc1)c1c(C)[nH]n(-c2ccccc2)c1=O | inactive
